Sampled rows, rich in hits. Any-hit rate of the full collection: about 19%.
DT40 TDP1 CPT – qHTS for Inhibitors of human tyrosyl-DNA phosphodiesterase 1 (TDP1): qHTS in cells in presence of CPT; Potency, µM (highest dose often 46.2 µM), inactives show at the highest dose activity change, negative = growth inhibition, actives largely listed as inhibitors; 12% of 420,000 active; AID 686979, 2013; chicken DT40 Tdp1-/-;hTDP1 cells + 20 nM CPT, ATP luminescence, 48 h; note: potency is the fitted concentration of half-maximal effect; nearly all actives have a fitted effect of over 55% in size
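Chicken DT40 Tdp1-/- cells complemented with human TDP1, 400 cells/well, exposed to compounds plus 20 nM camptothecin for at least 48 h at 37 C; viability read as ATP content by CellTiter-Glo luminescence.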
IL-1B inflam inh – qHTS for Inhibitors of Inflammasome Signaling: IL-1-beta AlphaLISA Primary Screen. THP-1 LPS/ATP IL-1B secretion, AlphaLISA, 16 h; active compounds read low. activity change, % at 57.5 µM. 4.7% of 360,000 active; in the data active = activity change below about -50%; inconclusive = mostly about -30% to -49%
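THP-1 cells pretreated 1 hr with compounds (up to 57.5 uM final), then stimulated with LPS (250 ng/mL final) plus ATP (1.25 mM final); secreted IL-1B measured by AlphaLISA after 16 hr, decreased signal indicating inhibition.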
HT1080 IDH1KD tx – qHTS for induction of synthetic lethality in tumor cells producing 2HG: qHTS for the HT-1080-IDH1KD cell line; Potency, µM (top dose mostly 46.1 µM), for the others: at the highest dose activity, negative = toxicity, actives largely listed as cytotoxic; AID 686971, 2013; 2% of 360,000 active; HT-1080 IDH1 knockdown viability, ATP luminescence, 48 h;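 note: potency is the fitted concentration of half-maximal effect; 0% = DMSO wells and -100% = cell-free medium wells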
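CellTiter-Glo luminescence after 48 h compound exposure at 37 degrees C of IDH1-knockdown HT-1080 cells in 5% FBS RPMI. %Activity scaled between DMSO wells and cell-free media wells, with curves fitted and assigned curve classes.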
HT1080-NT tox – qHTS for induction of synthetic lethality in tumor cells producing 2HG: qHTS for the HT-1080-NT fibrosarcoma cell line; Potency, µM (highest dose often 46.1 µM), inactives show at the highest dose activity, negative = less viability, hits mostly cytotoxic; HT-1080-NT fibrosarcoma viability, CellTiter-Glo ATP luminescence, 48 h; 1.6% of 360,000 active;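 note: NT is the 2HG producing partner of a matched IDH1 knockdown line; potency is the fitted concentration of half-maximal effect; 0% = DMSO-treated cells and -100% = media-only wells without cells; nearly all actives have a fitted effect of over 55% in size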
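HT-1080-NT; 750 cells/well; 5% FBS RPMI; 48 h compound, 37 degrees C; CellTiter-Glo luminescence; curve fitting and curve-class assignment.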
TDP1 cell noCPT – qHTS for Inhibitors of human tyrosyl-DNA phosphodiesterase 1 (TDP1): qHTS in cells in absence of CPT. DT40 Tdp1-/- hTDP1 cells, no CPT, ATP luminescence, 48 h. Potency, µM (highest dose often 46.2 µM), without a hit: at the highest dose activity change, negative = growth inhibition, most hits filed as inhibitors. 15% of 420,000 active. AID 686978, 2013; note: potency is the fitted concentration of half-maximal effect; nearly all actives have a fitted effect of over 55% in size
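Readout: luminescence from CellTiter-Glo after 30 min in the dark at RT. Cells: DT40 Tdp1-/- with stable hTDP1, 400/well. Exposure: compounds alone, ≥48 hr, 37 °C.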
uPA generation – qHTS for Inhibitors of Cell Surface uPA Generation. cell surface uPA generation assay, qHTS. Potency, µM (top dose mostly 38.3 µM), for the others: top-dose activity change, negative = inhibition, most hits filed as inhibitors. 0.31% of 330,000 active; active = well fitted inhibition curve with a large enough effect; inconclusive = small, poorly fitted or top-dose-only effect; inactive = no such curve, though single readings can be large or run the other way; tested in mouse RAW 264.7 cells; note: potency is the fitted concentration of half-maximal effect; nearly all actives have a fitted effect of over 55% in size
* = called active by the depositor; ? = inconclusive; . = not tested or not shown; [ ] = dose if it differs, or a comment. Unless noted, calls come from the whole dose curve; as a rule, active = well fitted curve in the direction sought with a large enough effect; inconclusive = small, poorly fitted or top-dose-only effect, or another doubt; inactive = no such curve, though single readings can be large; an effect the other way counts as inactive or inconclusive. Unless noted, % is set by controls: 0 for no effect and ±100 for the full control effect.

SMILES | DT40 TDP1 CPT | IL-1B inflam inh | HT1080 IDH1KD tx | HT1080-NT tox | TDP1 cell noCPT | uPA generation
Cn1c(=O)c2c(nc(N3CCOCC3)n2Cc2ccc(Br)cc2)n(C)c1=O | 10.3µM* | . | . | . | 20.6µM* | .
COc1ccc([C@@H]2CC=C(C(=O)O)[C@H](c3ccc(C(C)(C)C)cc3)N2S(=O)(=O)c2ccc(C)cc2)cc1OC | ? | 40.7 | 1.3% | 1.6% | 14.6µM* | -12.1%
COc1cccc(-c2nnc(SCC(=O)Nc3ccc4c(c3)OCCO4)n2Cc2ccco2)c1 | ? | -4.3 | -8.4% | -1.5% | ? | 5.6%
Cn1c(C(=O)O)c(S(=O)(=O)c2ccc(Cl)cc2)c2ccccc21 | -5.5% | 0.0 | -0.6% | -0.4% | 25.0% | 3.7%
Cc1ccc(S(=O)(=O)c2nnn3c2nc(N2CCN(c4ccccc4F)CC2)c2ccccc23)cc1C | -4.3% | . | . | . | 1.4% | .
S=C(Nc1cccc(Cl)c1)Nc1ccccc1Oc1ccccc1 | ? | -21.0 | ? | ? | 20.6µM* | 2.5%
Cc1ccc(NC(=S)Nc2cccc3cnccc23)cc1C | ? | -78.4* | -6.5% | -0.6% | ? | 0.4%
Cc1ccc(NC(=O)c2cc(-c3ccccc3)nn2-c2ccccc2)c(Br)c1 | 14.6µM* | -2.8 | 14.2% | 21.8% | ? | 1.8%
COc1ccc(NC(=O)C(C)n2c(C)c3cnn(-c4ccccc4)c(=O)c3c2C)cc1Cl (stereo not given) | 23.1µM* | . | . | . | 18.4µM* | .
COC(=O)[C@@H](NCc1ccc(B(O)O)cc1)C(C)C | -1.5% | ? | 8.1% | 1.7% | -14.4% | 17.0%
c1coc(CNc2nc3ccccc3s2)c1 | 0.8% | -19.4 | 0.7% | -13.3% | 2.0% | -6.2%
COc1cccc(C=O)c1OCCN1C(=O)c2ccccc2C1=O | -25.4% | 0.0 | -0.8% | -2.2% | -20.2% | -3.1%
CCOc1ccc(NC(=O)Cn2cc(C(=O)c3ccc(OCC)cc3)c(=O)c3cc4c(cc32)OCCO4)cc1 | 13µM* | . | . | . | 5.8µM* | .
Cc1cnc(CNC(=O)c2c3n(c(C)cc2=O)-c2ccccc2SC(c2ccsc2)C3)cn1 (stereo not given) | -9.8% | . | . | . | -7.4% | .
NS(=O)(=O)c1ccc(CCNC(=O)CN2CCN(Cc3cccc(C(F)(F)F)c3)CC2)cc1 | 23.1µM* | 16.7 | -15.0% | -5.4% | 23.1µM* | 3.4%
Nc1ncc(S(=O)(=O)NCc2ccc(Cl)cc2)cn1 | -12.8% | . | . | . | -23.7% | .
N/C(=N\c1nc2ccccc2o1)NC(=O)c1ccccc1Br | ? | 33.7 | 2.2% | 14.2% | 16.4µM* | 1.5%
O=C(COc1ccc(F)cc1)Nc1nc2c(s1)CCCC2 | -80.1% | -19.0 | 2.0% | 6.9% | -65.1% | 9.2%
N#C/C(=C\c1ccc(OC(=O)c2ccc(Cl)s2)cc1)c1nc2ccccc2[nH]1 | ? | -2.7 | 4.5% | 4.7% | ? | -6.8%
Clc1cccc(-n2ncc3c(NCCCn4ccnc4)ncnc32)c1 | 20.6µM* | . | . | . | ? | .
Brc1ccccc1OCCOCCOc1cccc2cccnc12 | ? | -23.6 | ? | -25.5% | ? | 5.9%
O=C(c1cc(COc2cccc(C(F)(F)F)c2)on1)N1CCC(Oc2cccnc2)CC1 | 14.6µM* | -15.0 | -16.1% | -3.4% | 11.6µM* | -28.0%
O=C(O)CCCC[C@@H]1SC[C@@H]2NC(=O)N[C@@H]21 | 2.9% | -106.1* | 4.6% | 6.6% | 0.1% | 9.2%
CCc1ccc(/C=C2\SC(N3CCCC3)=NC2=O)cc1 | 0.5% | -60.4* | -6.4% | -0.6% | ? | -10.9%
CCCOc1ccc(C2CC(=O)Nc3c2c(=O)n(C)c(=O)n3C)cc1OC (stereo not given) | 7.7% | . | . | . | -13.0% | .
SMILES | DT40 TDP1 CPT | IL-1B inflam inh | HT1080 IDH1KD tx | HT1080-NT tox | TDP1 cell noCPT | uPA generation
COc1ccccc1CCc1nnc(CCC(=O)NC(C)Cc2cccs2)o1 (stereo not given) | -7.0% | 4.8 | 0.9% | 2.1% | 4.3% | 7.5%
CCOC(=O)C1=C(COC(=O)/C=C/c2cccc([N+](=O)[O-])c2)NC(=O)NC1C (stereo not given) | -11.5% | -2.2 | 7.1% | -0.4% | -12.3% | -1.1%
Cc1ccc(C(=O)N2c3ccc(F)cc3CCC2C)o1 (stereo not given) | ? | 10.6 | -2.2% | 0.0% | ? | 1.9%
Cc1ccc(-n2[nH]c(C)c(C=Nc3ccc(S(=O)(=O)Nc4nccs4)cc3)c2=O)cc1C | 8.2µM* | 23.1 | ? | ? | 18.4µM* | -4.5%
COc1ccc2nc3sc(C(=O)Nc4cc(Cl)c(OC)cc4OC)cc3cc2c1 | ? | . | . | . | 5.8µM* | .
COc1ccc(N(C(=O)c2ccncc2)S(=O)(=O)c2ccccc2)cc1 | -11.2% | 6.6 | 8.3% | 7.2% | -28.3% | -15.2%
CCCCC/C=C\C/C=C\C/C=C\C/C=C\CCCC(=O)O[C@@H](CO)COCCCCCCCCCCCCCCCC | 3.3%[4.12 µM] | . | . | . | 0.3%[4.12 µM] | .
COc1ccc(CCN2C(=O)COc3ccccc3C2C(=O)NC(C)(C)C)cc1OC (stereo not given) | -2.4% | -3.5 | 22.8% | 5.0% | -13.7% | .
CCCCN1C(=N)N([C@@H](CN2CCC[C@H]2CN2C(N)=NC[C@@H]2Cc2ccccc2)C(C)C)C[C@H]1Cc1ccccc1 | ? | -6.4 | 5.1% | 0.0% | 16.4µM* | 5.3%
CCOC(=O)[C@]12CCCC=C1N(Cc1ccc(Cl)cc1Cl)C(=O)[C@H](CC(=O)N1CCN(C(=O)C3CC3)CC1)C2 | ? | 0.0 | 4.1% | -1.3% | ? | .
CC(/C=N/NC(=O)c1cc(-c2ccc(C)o2)[nH]n1)=C\c1ccccc1 | 14.6µM* | -3.5 | -4.9% | -13.1% | 16.4µM* | ?
Cc1ccc(C=C2SC(=S)N(CCCC(=O)Nc3cccc(C(=O)O)c3)C2=O)cc1 | -10.2% | -1.7 | 11.7% | 10.4% | -3.8% | .
COCCCNC(=O)c1cc(S(=O)(=O)N2CCC3(CC2)OCCO3)ccc1F | 3.9% | 16.4 | -0.5% | -0.1% | -23.7% | .
Cc1cc(C)n2c(NCc3ccccc3)c(-c3cc4ccccc4o3)nc2n1 | 16.4µM* | 10.4 | ? | -27.5% | 14.6µM* | .
O=C(Nc1ccc2c(c1)CCCN2C(=O)c1cccs1)c1cccc(C(F)(F)F)c1 | 13µM* | . | . | . | 9.2µM* | .
CC1CCC(C(C)C)C(OCC(O)CNC(C)(C)C)C1 (stereo not given) | ? | -26.7 | -1.8% | -18.7% | ? | -26.7%
COc1ccc(Nc2nc(N3CCCCC3)nc(N3CCCCC3)n2)c(OC)c1 | -12.1% | 38.8 | -19.6% | 6.1%[9.24 µM] | -25.0% | .
CC(CC(=O)Nc1ccc(Cl)c(S(=O)(=O)N2CCOCC2)c1)c1ccccc1 (stereo not given) | ? | -17.6 | -12.6% | 18.4µM* | ? | -11.8%
